Records with an inconclusive call do not appear. Calls of active or inactive are those of the source. Calls come from the whole dose curve; as a rule, active = well fitted curve in the direction sought with a large enough effect; inconclusive = small, poorly fitted or top-dose-only effect, or another doubt; inactive = no such curve, though single readings can be large; an effect the other way counts as inactive or inconclusive.
Experiments:
[1] = Quantitative High-Throughput drug screen in 47 multiple myeloma cell lines against the NCATS MIPE library collection: KHM11_PLB cell viability assay (AID 1918962); note: nearly all actives have a fitted effect of over 35% in size
In short: (§1)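 Myeloma cell lines, 500 cells per well, exposed to MIPE 4.0 library compounds for 48 h at 37C, 5% CO2. Viability from ATP by CellTiter-Glo luminescence; normalised to DMSO (100%) and media-only (0%) wells.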

[2] = Quantitative High-Throughput drug screen in 47 multiple myeloma cell lines against the NCATS MIPE library collection: JIM3_ECACC cell viability assay (AID 1918963; note: nearly all actives have a fitted effect of over 35% in size)
In short: as §1

[3] = Quantitative High-Throughput drug screen in 47 multiple myeloma cell lines against the NCATS MIPE library collection: JIM1_ECACC cell viability assay (AID 1918964)
In short: as §1

[4] = Quantitative High-Throughput drug screen in 47 multiple myeloma cell lines against the NCATS MIPE library collection: INA6_PLB cell viability assay (AID 1918965; note: nearly all actives have a fitted effect of over 55% in size)
In short: as §1

[5] = Quantitative High-Throughput drug screen in 47 multiple myeloma cell lines against the NCATS MIPE library collection: JJN3_DSMZ cell viability assay (AID 1918966; note: nearly all actives have a fitted effect of over 50% in size)
In short: as §1

[6] = Quantitative High-Throughput drug screen in 47 multiple myeloma cell lines against the NCATS MIPE library collection: H1112_PLB cell viability assay (AID 1918967; note: nearly all actives have a fitted effect of over 30% in size)
In short: as §1

[7] = Quantitative High-Throughput drug screen in 47 multiple myeloma cell lines against the NCATS MIPE library collection: KMS27_JCRB cell viability assay (AID 1918970); note: nearly all actives have a fitted effect of over 30% in size
In short: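 Myeloma cells (500 per well) were exposed to MIPE 4.0 compounds for 48 h at 37 °C, 5% CO2; viability was read as ATP luminescence with CellTiter-Glo, normalized to DMSO-only (100%) and media-only (0%) wells.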

[8] = Quantitative High-Throughput drug screen in 47 multiple myeloma cell lines against the NCATS MIPE library collection: Karpas25_ECACC cell viability assay (AID 1918968; note: nearly all actives have a fitted effect of over 35% in size)
In short: as §1

[9] = Quantitative High-Throughput drug screen in 47 multiple myeloma cell lines against the NCATS MIPE library collection: KMS12BM_JCRB cell viability assay (AID 1918971); note: nearly all actives have a fitted effect of over 35% in size
In short: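 Viability readout: CellTiter-Glo luminescence following 5 min room-temperature incubation with reagent. Prior exposure: 48 h, 37C, humidified 5% CO2, 500 cells per well.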
Potency is the fitted concentration of half-maximal effect.

CC(C)c1ccccc1Cc1cc(C(=O)Nc2ccc(S(=O)(=O)c3ccccc3C(C)(C)C)cc2)c(O)c(O)c1O
active: Potency [1] 7.43 µM | Potency [2] 4.18 µM | Potency [4] 5.26 µM | Potency [5] 14.8 µM | Potency [6] 6.62 µM
inactive: Potency [3] | Potency [7]

Nc1ncnc2c1c(-c1cccc(OCc3ccccc3)c1)cn2C1CC(CN2CCCC2)C1 (centres undefined)
active: Potency [1] 5.26 µM | Potency [2] 0.0833 µM | Potency [3] 296 nM | Potency [4] 6.62 µM | Potency [5] 5.9 µM | Potency [6] 16.6 µM | Potency [8] 148 nM | Potency [9] 23.5 µM

O=C(Cc1ccc(-c2ccc(OCCN3CCOCC3)cc2)cn1)NCc1ccccc1
active: Potency [1] 0.469 µM | Potency [2] 0.0166 µM | Potency [3] 7.4 nM | Potency [4] 0.0166 µM | Potency [5] 0.132 µM | Potency [6] 0.0187 µM | Potency [8] 41.8 nM | Potency [9] 0.0372 µM

Nc1ccn([C@@H]2O[C@H](CO)[C@H](O)C2(F)F)c(=O)n1
active: Potency [1] 5.9 µM | Potency [2] 0.526 µM | Potency [3] 105 nM | Potency [4] 0.0526 µM | Potency [6] 0.0187 µM | Potency [8] 3720 nM | Potency [7] 52.6 nM | Potency [9] 0.0264 µM

C#Cc1cccc(Nc2ncnc3cc(OC)c(OCCCCCCC(=O)NO)cc23)c1
active: Potency [1] 0.372 µM | Potency [2] 2.35 µM | Potency [3] 66.2 nM | Potency [4] 0.0166 µM | Potency [5] 0.132 µM | Potency [6] 0.296 µM | Potency [8] 52.6 nM | Potency [7] 74.3 nM

COc1cc2c(cc1-c1c(C)noc1C)ncc1[nH]c(=O)n([C@H](C)c3ccccn3)c12
active: Potency [1] 2.96 µM | Potency [2] 18.7 µM | Potency [3] 5900 nM | Potency [4] 0.264 µM | Potency [5] 6.62 µM | Potency [6] 20.9 µM | Potency [8] 4690 nM | Potency [7] 3720 nM

COc1ccc(C=Cc2cc(OC)c(OC)c(OC)c2)cc1O
inactive: Potency [1] | Potency [2] | Potency [3] | Potency [4] | Potency [6] | Potency [8] | Potency [7]

CC(=O)OCC(=O)[C@@]1(O)[C@H](C)C[C@H]2[C@@H]3C=C(C)C4=Cc5c(cnn5-c5ccccc5)C[C@]4(C)[C@@H]3[C@@H](O)C[C@@]21C
active: Potency [1] 16.6 µM | Potency [2] 9.35 µM | Potency [3] 9350 nM | Potency [4] 5.26 µM | Potency [5] 9.35 µM | Potency [6] 10.5 µM | Potency [9] 16.6 µM

Cc1coc2c1C(=O)C(=O)c1c-2ccc2c1CCCC2(C)C
inactive: Potency [3]
active: Potency [1] 7.43 µM | Potency [2] 6.62 µM | Potency [4] 16.6 µM | Potency [5] 11.8 µM | Potency [6] 8.33 µM | Potency [8] 8330 nM | Potency [7] 166 nM | Potency [9] 5.26 µM

CNC(=O)c1nn(C)c2c1C(C)(C)Cc1cnc(Nc3ccc(N4CCN(C)CC4)cc3)nc1-2
active: Potency [1] 1.48 µM | Potency [2] 3.72 µM | Potency [3] 743 nM | Potency [4] 0.743 µM | Potency [5] 4.69 µM | Potency [6] 4.69 µM | Potency [8] 2350 nM | Potency [7] 662 nM | Potency [9] 1.66 µM

CNC(=O)c1ccccc1Nc1nc(Nc2ccc(N3CCOCC3)cc2OC)ncc1Cl
active: Potency [1] 7.43 µM | Potency [2] 0.209 µM | Potency [3] 105 nM | Potency [4] 5.26 µM | Potency [5] 3.72 µM | Potency [8] 209 nM | Potency [7] 132 nM | Potency [9] 13.2 µM

Cc1nc(N)ncc1-c1nc(N2CCOCC2)c2sc(C(C)(C)O)cc2n1
active: Potency [1] 0.662 µM | Potency [3] 41.8 nM | Potency [4] 3.72 µM | Potency [6] 6.62 µM | Potency [8] 418 nM | Potency [7] 235 nM | Potency [9] 8.33 µM

O=C(O)c1ccc2c(c1)nc(Nc1cccc(Cl)c1)c1ccncc12
active: Potency [1] 5.9 µM | Potency [3] 6620 nM | Potency [4] 1.66 µM | Potency [6] 6.62 µM | Potency [8] 2640 nM | Potency [7] 1660 nM | Potency [9] 10.5 µM

COc1ccc(CC2c3cc(OC)c(OC)cc3CC[N+]2(C)CCC(=O)OCCCCCOC(=O)CC[N+]2(C)CCc3cc(OC)c(OC)cc3C2Cc2ccc(OC)c(OC)c2)cc1OC (centres undefined)
inactive: viability, % of DMSO control [1] 95.7% [at 5.15 µM] | viability (% of DMSO) [3] 83.6% [at 5.15 µM] | viability [6] 104% [at 5.15 µM] | viability (% of control) [8] 100% [at 5.15 µM] | viability (% of DMSO) [7] 108% [at 5.15 µM] | viability, % of DMSO [9] 113% [at 5.15 µM]

Cc1cnc(-c2cnc(NCCNc3ccc(C#N)cn3)nc2-c2ccc(Cl)cc2Cl)[nH]1
active: Potency [1] 16.6 µM | Potency [4] 2.35 µM
inactive: Potency [3]

O=C(c1ccc(Nc2nccc(-c3cc4ccccc4s3)n2)cc1)N1CCC(N2CCCC2)CC1
active: Potency [1] 3.72 µM | Potency [3] 4690 nM | Potency [4] 1.66 µM | Potency [5] 16.6 µM | Potency [6] 7.43 µM | Potency [9] 13.2 µM

Cc1cc(Nc2cc(N3CCN(C)CC3)nc(Sc3ccc(NC(=O)C4CC4)cc3)n2)n[nH]1
active: Potency [1] 1.32 µM | Potency [3] 6620 nM | Potency [4] 16.6 µM | Potency [5] 16.6 µM | Potency [8] 18700 nM | Potency [7] 11.8 nM

Cn1c2ccccc2c2c3c(c4c5ccccc5n(CCC#N)c4c21)CNC3=O
active: Potency [1] 0.833 µM | Potency [2] 6.62 µM | Potency [4] 0.0833 µM | Potency [6] 2.09 µM | Potency [8] 1870 nM

O=C(CCCCCCNC(=O)c1cnc(N(c2ccccc2)c2ccccc2)nc1)NO
active: Potency [1] 10.5 µM | Potency [2] 16.6 µM | Potency [4] 2.64 µM | Potency [6] 13.2 µM | Potency [8] 4180 nM | Potency [7] 5260 nM

CCOc1cc2ncc(C#N)c(Nc3ccc(F)c(Cl)c3)c2cc1NC(=O)C=CCN(C)C
active: Potency [1] 20.9 µM | Potency [2] 18.7 µM | Potency [4] 0.526 µM | Potency [6] 5.26 µM | Potency [8] 662 nM | Potency [9] 5.26 µM

Cc1cn(-c2cc(NC(=O)c3ccc(C)c(Nc4nccc(-c5cccnc5)n4)c3)cc(C(F)(F)F)c2)cn1
inactive: Potency [1] | Potency [2] | Potency [6] | Potency [8]
active: Potency [9] 20.9 µM

CCN1CCN(CC(=O)Nc2ccc(-c3cccc4c(=O)cc(N5CCOCC5)oc34)c3sc4ccccc4c23)CC1
active: Potency [1] 0.0526 µM | Potency [2] 1.18 µM | Potency [5] 3.72 µM | Potency [6] 6.62 µM | Potency [8] 264 nM | Potency [9] 1.05 µM

COC(=O)C1=C(C)NC(C)=C(C(=O)OCCN2CCN(C(c3ccccc3)c3ccccc3)CC2)C1c1cccc([N+](=O)[O-])c1 (centres undefined)
inactive: Potency [1] | Potency [2] | Potency [4] | Potency [6] | Potency [8] | Potency [7]

Nc1cccc(-c2cc3c(Oc4cccc(O)c4)ncnc3[nH]2)c1
active: Potency [1] 16.6 µM | Potency [2] 16.6 µM | Potency [4] 8.33 µM | Potency [8] 18700 nM | Potency [9] 20.9 µM

CC(C)c1cc(C(=O)N2Cc3ccc(CN4CCN(C)CC4)cc3C2)c(O)cc1O
active: Potency [1] 0.0935 µM | Potency [3] 74.3 nM | Potency [4] 0.118 µM | Potency [5] 0.209 µM | Potency [6] 5.26 µM | Potency [8] 166 nM | Potency [7] 132 nM | Potency [9] 0.264 µM

COc1c(OCCCN2CCOCC2)ccc2c3n(c(=NC(=O)c4cnc(N)nc4)nc12)CCN3
active: Potency [1] 0.575 µM | Potency [3] 7.2 nM | Potency [4] 6.45 µM | Potency [8] 57.5 nM | Potency [7] 45.7 nM | Potency [9] 5.75 µM

COCCn1c2c([n+](Cc3cnccn3)c1C)C(=O)c1ccccc1C2=O
active: Potency [1] 0.0296 µM | Potency [2] 0.0264 µM | Potency [5] 0.0023 µM | Potency [6] 0.0526 µM | Potency [9] 0.0418 µM

CCCn1c(=O)c2[nH]c(-c3cnn(Cc4cccc(C(F)(F)F)c4)c3)nc2n(CC)c1=O
inactive: Potency [1] | Potency [2] | Potency [6] | Potency [8]
